# Results filed as inconclusive are left out. Where a call stands in place of a potency, no number is given. Activity calls are given as the source filed them. The call rests on the fitted dose curve; in most records, active means well fitted inhibition curve with a large enough effect; inconclusive means small, poorly fitted or top-dose-only effect; inactive means flat fitted curve, though single readings scatter.
# System: CP238
# Experiment: qHTS profiling for inhibitors of Plasmodium falciparum proliferation (AID 504749); further: nearly all actives have a fitted effect of over 60% in size
# Conditions: P. falciparum in erythrocytes, SYBR Green DNA, 72 h; series mostly up to 28.7 µM
# How it was run: (§1)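 P. falciparum-infected erythrocytes (0.3% parasitemia, 2.5% hematocrit) incubated with compound 72 h at 37 C, 5% CO2. Parasite DNA detected by SYBR Green after lysis, overnight at room temperature; normalised to 0.29 uM artemisinin and DMSO.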
row,SMILES,Potency
1,CC(C)[C@@H](N)C(=O)O,inactive
2,C[C@H]1O[C@@H](O[C@H]2[C@@H](O)C[C@H](O[C@H]3[C@@H](O)C[C@H](O[C@H]4CC[C@@]5(C)[C@H](CC[C@@H]6[C@@H]5C[C@@H](O)[C@]5(C)[C@@H](C7=CC(=O)OC7)CC[C@]65O)C4)O[C@@H]3C)O[C@@H]2C)C[C@H](O)[C@@H]1O,inactive
3,CC(=O)NCCCS(=O)(=O)O,inactive
4,C=Cc1ccc(S(=O)(=O)O)cc1,inactive
5,CO,inactive
6,O=C1[O][Bi][O]c2ccccc21,inactive
7,O=P(O)(O)CP(=O)(O)O,inactive
8,O=C1c2ccccc2C(=O)C1c1ccc(F)cc1,inactive
9,CCOc1ccc(NC(=S)Nc2ccc(OCC)cc2)cc1,inactive
10,O=C(O)c1ccc(NC(=O)[C@H](Cc2ccc(O)cc2)NC(=O)c2ccccc2)cc1,inactive
11,COc1cc2c(cc1OC)[C@@H](Cc1cc(OC)c(OC)c(OC)c1)[N+](C)(CCCOC(=O)CC/C=C/CCC(=O)OCCC[N+]1(C)CCc3cc(OC)c(OC)cc3[C@H]1Cc1cc(OC)c(OC)c(OC)c1)CC2 (stereo partly drawn),inactive
12,F[Si-2](F)(F)(F)(F)F,inactive
13,CC(C)CCC[C@@H](C)[C@H]1CC[C@H]2[C@@H]3CC=C4C[C@@H](O)CC[C@]4(C)[C@H]3CC[C@]12C,inactive
14,N[C@H](CC(=O)O)C(=O)O,inactive
15,Cc1c(Cl)cccc1Nc1ncccc1C(=O)O,inactive
16,O=C(O)CCC/C=C\C[C@@H]1[C@@H](/C=C/[C@@H](O)COc2cccc(C(F)(F)F)c2)[C@H](O)C[C@@H]1O,inactive
17,CN1C(=O)OC(C)(C)C1=O,inactive
18,CCCCCCCCCCCC(=O)OCC(O)CO (stereo not drawn),inactive
19,O=C(O)[C@H]1C(=CCO)O[C@H]2CC(=O)N12,inactive
20,O=P(O)(O)O,inactive

row,SMILES,Potency
1,CC(=O)Nc1ccc(OC(=O)c2ccccc2O)cc1,inactive
2,CC1=CC(=O)NS(=O)(=O)O1,inactive
3,COC(=O)C(CN)c1c[nH]c2ccc(OC)cc12 (stereo not drawn),inactive
4,CCOC(=O)[C@@H](N)CS,inactive
5,CCCCCCOC(=O)c1cccnc1,inactive
6,CCN(CC)CCOc1ccccc1OC,inactive
7,CO/N=C(/C(=O)N[C@@H]1C(=O)N2C(C(=O)O)=C(COC(N)=O)CS[C@H]12)c1ccco1,inactive
8,ClC(Cl)Cl,inactive
9,Nc1ncnc2c1ncn2[C@H]1CC[C@@H](CO)O1,inactive
10,CC1CCCCN1CCCOC(=O)c1ccccc1 (stereo not drawn),inactive
11,CC(=O)[C@H]1CC[C@H]2[C@@H]3C=CC4=CC(=O)CC[C@@]4(C)[C@H]3CC[C@]12C,inactive
12,CC/C=C\C/C=C\C/C=C\CCCCCCCC(=O)O,inactive
13,CCCCCCCCCCCCCCCCCCCCCC(=O)Nc1ccn([C@@H]2O[C@H](CO)[C@@H](O)[C@@H]2O)c(=O)n1,inactive
14,CN(Cc1ccccc1)Cc1ccccc1,inactive
15,CCCc1ccc(C(=O)O)cc1,inactive
16,C=CC(=O)O,inactive
17,O=C(NNCNNC(=O)c1ccncc1)c1ccncc1,inactive
18,CN(C)c1ccc(C(=C2C=CC(=[N+](C)C)C=C2)c2c(O)c(S(=O)(=O)[O-])cc3cc(S(=O)(=O)O)ccc23)cc1,inactive
19,CC(C)(CO)[C@@H](O)C(=O)NCCC(=O)NCCSSCCNC(=O)CCNC(=O)[C@H](O)C(C)(C)CO,inactive

# System: CP247
# Experiment: as above
# Conditions: P. falciparum in erythrocytes, SYBR Green DNA, 72 h; series mostly up to 28.7 µM
# How it was run: as §1
row,SMILES,Potency
1,CC(C)[C@@H](N)C(=O)O,inactive
2,C[C@H]1O[C@@H](O[C@H]2[C@@H](O)C[C@H](O[C@H]3[C@@H](O)C[C@H](O[C@H]4CC[C@@]5(C)[C@H](CC[C@@H]6[C@@H]5C[C@@H](O)[C@]5(C)[C@@H](C7=CC(=O)OC7)CC[C@]65O)C4)O[C@@H]3C)O[C@@H]2C)C[C@H](O)[C@@H]1O,inactive
3,CC(=O)NCCCS(=O)(=O)O,inactive
4,C=Cc1ccc(S(=O)(=O)O)cc1,inactive
5,CO,inactive
6,O=C1[O][Bi][O]c2ccccc21,inactive
7,O=P(O)(O)CP(=O)(O)O,inactive
8,O=C1c2ccccc2C(=O)C1c1ccc(F)cc1,inactive
9,CCOc1ccc(NC(=S)Nc2ccc(OCC)cc2)cc1,inactive
10,O=C(O)c1ccc(NC(=O)[C@H](Cc2ccc(O)cc2)NC(=O)c2ccccc2)cc1,inactive
11,COc1cc2c(cc1OC)[C@@H](Cc1cc(OC)c(OC)c(OC)c1)[N+](C)(CCCOC(=O)CC/C=C/CCC(=O)OCCC[N+]1(C)CCc3cc(OC)c(OC)cc3[C@H]1Cc1cc(OC)c(OC)c(OC)c1)CC2 (stereo partly drawn),inactive
12,F[Si-2](F)(F)(F)(F)F,inactive
13,CC(C)CCC[C@@H](C)[C@H]1CC[C@H]2[C@@H]3CC=C4C[C@@H](O)CC[C@]4(C)[C@H]3CC[C@]12C,inactive
14,N[C@H](CC(=O)O)C(=O)O,inactive
15,Cc1c(Cl)cccc1Nc1ncccc1C(=O)O,inactive
16,O=C(O)CCC/C=C\C[C@@H]1[C@@H](/C=C/[C@@H](O)COc2cccc(C(F)(F)F)c2)[C@H](O)C[C@@H]1O,inactive
17,CN1C(=O)OC(C)(C)C1=O,inactive
18,CCCCCCCCCCCC(=O)OCC(O)CO (stereo not drawn),inactive
19,O=C(O)[C@H]1C(=CCO)O[C@H]2CC(=O)N12,inactive
20,O=P(O)(O)O,inactive

row,SMILES,Potency
1,CC(=O)Nc1ccc(OC(=O)c2ccccc2O)cc1,inactive
2,CC1=CC(=O)NS(=O)(=O)O1,inactive
3,COC(=O)C(CN)c1c[nH]c2ccc(OC)cc12 (stereo not drawn),inactive
4,CCOC(=O)[C@@H](N)CS,inactive
5,CCCCCCOC(=O)c1cccnc1,inactive
6,CCN(CC)CCOc1ccccc1OC,inactive
7,CO/N=C(/C(=O)N[C@@H]1C(=O)N2C(C(=O)O)=C(COC(N)=O)CS[C@H]12)c1ccco1,inactive
8,ClC(Cl)Cl,inactive
9,Nc1ncnc2c1ncn2[C@H]1CC[C@@H](CO)O1,inactive
10,CC1CCCCN1CCCOC(=O)c1ccccc1 (stereo not drawn),inactive
11,CC(=O)[C@H]1CC[C@H]2[C@@H]3C=CC4=CC(=O)CC[C@@]4(C)[C@H]3CC[C@]12C,inactive
12,CC/C=C\C/C=C\C/C=C\CCCCCCCC(=O)O,inactive
13,CCCCCCCCCCCCCCCCCCCCCC(=O)Nc1ccn([C@@H]2O[C@H](CO)[C@@H](O)[C@@H]2O)c(=O)n1,inactive
14,CN(Cc1ccccc1)Cc1ccccc1,inactive
15,CCCc1ccc(C(=O)O)cc1,inactive
16,C=CC(=O)O,inactive
17,O=C(NNCNNC(=O)c1ccncc1)c1ccncc1,inactive
18,CN(C)c1ccc(C(=C2C=CC(=[N+](C)C)C=C2)c2c(O)c(S(=O)(=O)[O-])cc3cc(S(=O)(=O)O)ccc23)cc1,inactive
19,CC(C)(CO)[C@@H](O)C(=O)NCCC(=O)NCCSSCCNC(=O)CCNC(=O)[C@H](O)C(C)(C)CO,inactive
